These results are taken from PubChem BioAssay (EPA / NIEHS).

The source made the active and inactive calls. The calls were made as follows: active = hit-call score of the fitted dose curve at least 0.9, where 1 is the maximum; inactive = score below 0.9.

Read-out in experiment [1]: Transforming growth factor beta 1 (TGFb1), TGFB1 (gene 7040)
The experiment can be described thus: BSK_KF3CT_TGFb1: BioMAP Diversity Plus: KF3CT Assay for Transforming growth factor beta 1 (TGFb1) Biomarker Activity (AID 2283072). The following applies: primary human keratinocytes with fibroblasts; actives raise or lower the signal. In a few lines:
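Read-out: ELISA for TGF-b1 in keratinocyte/foreskin fibroblast human skin co-culture, 24 h after dosing; bidirectional curve fit vs DMSO baseline; gain or loss of signal scored.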

Read-out in experiment [2]: C-C motif chemokine 2 (Homo sapiens) (UniProt P13500)
The experiment can be described thus: BSK_KF3CT_MCP1: BioMAP Diversity Plus: KF3CT Assay for Monocyte Chemoattractant Protein 1 (MCP1/CCL2) Biomarker Activity (AID 2283073). As to conditions: primary human keratinocytes with fibroblasts; actives raise or lower the signal. In short, it runs like this: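 Human keratinocyte plus foreskin fibroblast primary co-culture exposed to chemical for 24 h. MCP-1 levels measured by ELISA. Bidirectional curve fitting relative to DMSO negative control as baseline.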

Read-out in experiment [3]: Matrix Metallopeptidase 9 (MMP9), MMP9 (gene 4318)
As to the kind of experiment: BSK_KF3CT_MMP9: BioMAP Diversity Plus: KF3CT Assay for Matrix Metallopeptidase 9 (MMP9) Biomarker Activity (AID 2283074).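 As to AC50: MMP9 protein level quantified by ELISA in the co-culture.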 As to conditions: primary human keratinocytes with fibroblasts; actives raise or lower the signal. In a few lines: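 ELISA read-out of MMP-9 at 24 h post-dosing in a co-culture of human skin keratinocytes and foreskin fibroblasts. Gain or loss of signal was fitted in both directions against DMSO.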

Read-out in experiment [4]: urokinase plasminogen activator (uPA), PLAU (gene 5328)
As to the kind of experiment: BSK_KF3CT_uPA: BioMAP Diversity Plus: KF3CT Assay for urokinase plasminogen activator (uPA) Biomarker Activity (AID 2283075). As to conditions: primary human keratinocytes with fibroblasts; actives raise or lower the signal. In a few lines: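 Skin co-culture (keratinocytes + foreskin fibroblasts), human primary; 24 h post-dose; uPA by ELISA; gain/loss fit vs DMSO baseline.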

Read-out in experiment [5]: CD40, CD40 (gene 958)
As to the kind of experiment: BSK_LPS_CD40: BioMAP Diversity Plus: LPS Assay for CD40 Biomarker Activity (AID 2283076). As to conditions: primary human HUVEC with PBMC; actives raise or lower the signal. In short, it runs like this:
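Primary human umbilical vein endothelial cells co-cultured with peripheral blood mononuclear cells, LPS-stimulated, were dosed with chemical and read 24 h later. CD40 levels were measured by ELISA and fitted bidirectionally against DMSO as negative control and baseline.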

Read-out in experiment [6]: E-selectin (Homo sapiens) (UniProt P16581)
The experiment can be described thus: BSK_LPS_Eselectin: BioMAP Diversity Plus: LPS Assay for Eselectin Biomarker Activity (AID 2283077). As to conditions: primary human HUVEC with PBMC; actives raise or lower the signal. In a few lines:
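Human umbilical vein endothelial cells co-cultured with peripheral blood mononuclear cells under LPS stimulation; E-selectin measured by ELISA 24 h after chemical dosing. Activity fitted bidirectionally against DMSO as negative control and baseline.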

Read-out in experiment [7]: Interleukin-8 (IL8), CXCL8 (gene 3576)
As to the kind of experiment: BSK_LPS_IL8: BioMAP Diversity Plus: LPS Assay for Interleukin-8 (IL8) Biomarker Activity (AID 2283078). As to conditions: primary human HUVEC with PBMC; actives raise or lower the signal. In a few lines: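 Human umbilical vein endothelial cells co-cultured with PBMC were stimulated with LPS; IL-8 levels were measured by ELISA 24 h after chemical dosing. Activity was fitted bidirectionally against DMSO as negative control and baseline.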

Experiment [8] in a line: BSK_LPS_SRB: Viability Assessment in the BioMAP Diversity Plus: LPS Assay (AID 2283079).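 Also: total protein by sulforhodamine B absorbance as a cytotoxicity measure; measured one day after compound addition.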 The following applies: primary human HUVEC with PBMC. In short, it runs like this: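 Human umbilical vein endothelial cells co-cultured with PBMC (LPS system) were dosed for 24 h. Total protein was stained with 0.1% sulforhodamine B after 10% TCA fixation, read at 560 nm, and fitted bidirectionally against DMSO baseline.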

Read-out in experiment [9]: Interleukin-1 alpha (IL1a), IL1A (gene 3552)
As to the kind of experiment: BSK_LPS_IL1a: BioMAP Diversity Plus: LPS Assay for Interleukin-1 alpha (IL1a) Biomarker Activity (AID 2283080). The following applies: primary human HUVEC with PBMC; actives raise or lower the signal. In a few lines:
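Human umbilical vein endothelial cells co-cultured with peripheral blood mononuclear cells were LPS-stimulated and exposed to test chemicals for 24 h. IL-1 alpha was quantified by ELISA, with bidirectional curve fitting against DMSO as the negative control and baseline.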

Read-out in experiment [10]: Monocyte Chemoattractant Protein-1 (MCP1), CCL2 (gene 6347)
The experiment can be described thus: BSK_LPS_MCP1: BioMAP Diversity Plus: LPS Assay for Monocyte Chemoattractant Protein-1 (MCP1) Biomarker Activity (AID 2283081).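 As to AC50: secreted MCP-1 protein quantified by ELISA in culture supernatant.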 The following applies: primary human HUVEC with PBMC; actives raise or lower the signal. In short, it runs like this: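 HUVEC plus PBMC co-culture (human primary cells, LPS system) exposed to test chemical for 24 h; MCP-1 measured by ELISA. Bidirectional curve fitting against DMSO baseline; parallel SRB total-protein staining flags overt cytotoxicity.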

Experiment [11] can be described thus: BSK_LPS_PGE2: BioMAP Diversity Plus: LPS Assay for Prostaglandin E2 (PGE2) Biomarker Activity (AID 2283082).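 As to AC50: secreted prostaglandin E2 measured by ELISA in LPS-stimulated co-culture.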 The following applies: primary human HUVEC with PBMC; actives raise or lower the signal. In a few lines: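 ELISA read-out of PGE2 from human umbilical vein endothelial cells co-cultured with peripheral blood mononuclear cells under LPS, 24 h post-dose. Gain or loss of signal scored relative to DMSO baseline.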

Read-out in experiment [12]: Macrophage colony-stimulating factor (MCSF), CSF1 (gene 1435)
As to the kind of experiment: BSK_LPS_MCSF: BioMAP Diversity Plus: LPS Assay for Macrophage colony-stimulating factor (MCSF) Biomarker Activity (AID 2283083). As to conditions: primary human HUVEC with PBMC; actives raise or lower the signal. In a few lines:
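Human umbilical vein endothelial cells co-cultured with peripheral blood mononuclear cells were exposed to compound for 24 h. M-CSF levels were measured by ELISA, and bidirectional curve fitting used DMSO as the negative control and baseline.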

Read-out in experiment [13]: Tissue Factor, F3 (gene 2152)
The experiment can be described thus: BSK_LPS_TissueFactor: BioMAP Diversity Plus: LPS Assay for Tissue Factor Biomarker Activity (AID 2283084). As to conditions: primary human HUVEC with PBMC; actives raise or lower the signal. In short, it runs like this:
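Human umbilical vein endothelial cells co-cultured with peripheral blood mononuclear cells were dosed and stimulated with LPS. Cell-surface CD142 was quantified by ELISA at 24 h. Activity was fitted bidirectionally against DMSO baseline.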

Read-out in experiment [14]: Tumor necrosis factor (Homo sapiens) (UniProt P01375)
The experiment can be described thus: BSK_LPS_TNFa: BioMAP Diversity Plus: LPS Assay for Tumour Necrosis Factor alpha (TNFa) Biomarker Activity (AID 2283085).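 As to AC50: TNFa protein level quantified by ELISA in the co-culture.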 The following applies: primary human HUVEC with PBMC; actives raise or lower the signal. In short, it runs like this:
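HUVEC/PBMC co-culture, LPS-stimulated; 24 h post-dose; TNFa by ELISA; gain or loss of signal fitted bidirectionally vs DMSO baseline.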

Read-out in experiment [15]: Vascular cell adhesion molecule 1 (VCAM1), VCAM1 (gene 7412)
As to the kind of experiment: BSK_LPS_VCAM1: BioMAP Diversity Plus: LPS Assay for Vascular cell adhesion molecule 1 (VCAM1) Biomarker Activity (AID 2283086). The following applies: primary human HUVEC with PBMC; actives raise or lower the signal. In a few lines:
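ELISA read-out of VCAM-1 at 24 h post-dosing in an LPS-driven HUVEC/PBMC primary human co-culture; gain or loss of signal fitted bidirectionally against DMSO baseline. Cytotoxicity tracked in parallel cultures by SRB total-protein staining.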

Read-out in experiment [16]: CD38, CD38 (gene 952)
As to the kind of experiment: BSK_SAg_CD38: BioMAP Diversity Plus: SAg Assay for CD38 Biomarker Activity (AID 2283087). As to conditions: primary human HUVEC with PBMC; actives raise or lower the signal. In short, it runs like this:
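Measures CD38 on a human endothelial/PBMC co-culture driven by SEB and TSST-1, 24 h after compound exposure, using ELISA with fluorescence detection; DMSO defines baseline for bidirectional curve fitting.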

Read-out in experiment [17]: CD40, CD40 (gene 958)
As to the kind of experiment: BSK_SAg_CD40: BioMAP Diversity Plus: SAg Assay for CD40 Biomarker Activity (AID 2283088). As to conditions: primary human HUVEC with PBMC; actives raise or lower the signal. In short, it runs like this:
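Human umbilical vein endothelial cells co-cultured with PBMC; CD40 levels measured by ELISA with fluorescence read-out 24 h after chemical dosing. Gain or loss of signal fitted bidirectionally against DMSO baseline.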

Read-out in experiment [18]: CD69, CD69 (gene 969)
As to the kind of experiment: BSK_SAg_CD69: BioMAP Diversity Plus: SAg Assay for CD69 Biomarker Activity (AID 2283089).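 As to AC50: cell surface CD69 protein quantified by ELISA with fluorescence detection.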 As to conditions: primary human HUVEC with PBMC; actives raise or lower the signal. In a few lines:
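Values derive from bidirectional fitting relative to DMSO vehicle. Cells: umbilical vein endothelium plus peripheral blood mononuclear cells, treated 24 h before fluorescent ELISA for CD69.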

Read-out in experiment [19]: Monocyte Chemoattractant Protein-1 (MCP1), CCL2 (gene 6347)
The experiment can be described thus: BSK_SAg_MCP1: BioMAP Diversity Plus: SAg Assay for Monocyte Chemoattractant Protein-1 (MCP1) Biomarker Activity (AID 2283090). As to conditions: primary human HUVEC with PBMC; actives raise or lower the signal. In short, it runs like this:
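Values derive from bidirectional fitting of ELISA-measured MCP1 against DMSO controls. Readings were taken 24 h after dosing human vascular endothelial cells co-cultured with peripheral blood mononuclear cells under superantigen stimulation.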

Sequence of E-selectin (Homo sapiens) (P16581 whole entry, looked up): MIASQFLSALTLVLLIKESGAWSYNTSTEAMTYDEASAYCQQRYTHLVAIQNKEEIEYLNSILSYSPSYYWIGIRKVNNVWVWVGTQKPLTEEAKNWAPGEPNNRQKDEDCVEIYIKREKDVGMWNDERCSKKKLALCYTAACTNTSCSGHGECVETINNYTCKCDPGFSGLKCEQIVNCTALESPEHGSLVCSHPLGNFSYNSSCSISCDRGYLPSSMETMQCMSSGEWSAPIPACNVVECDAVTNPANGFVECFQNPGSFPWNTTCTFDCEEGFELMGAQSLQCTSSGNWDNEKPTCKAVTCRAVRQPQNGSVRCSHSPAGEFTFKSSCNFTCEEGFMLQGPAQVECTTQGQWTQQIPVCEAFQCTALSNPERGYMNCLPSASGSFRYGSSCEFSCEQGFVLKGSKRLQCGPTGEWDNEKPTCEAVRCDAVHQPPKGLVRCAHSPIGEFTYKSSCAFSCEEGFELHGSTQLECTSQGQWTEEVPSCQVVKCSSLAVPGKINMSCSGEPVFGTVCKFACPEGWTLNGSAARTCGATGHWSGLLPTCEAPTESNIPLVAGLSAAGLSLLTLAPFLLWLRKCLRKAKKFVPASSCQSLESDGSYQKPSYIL
Sequence of Tumor necrosis factor (Homo sapiens) (P01375 whole entry, looked up): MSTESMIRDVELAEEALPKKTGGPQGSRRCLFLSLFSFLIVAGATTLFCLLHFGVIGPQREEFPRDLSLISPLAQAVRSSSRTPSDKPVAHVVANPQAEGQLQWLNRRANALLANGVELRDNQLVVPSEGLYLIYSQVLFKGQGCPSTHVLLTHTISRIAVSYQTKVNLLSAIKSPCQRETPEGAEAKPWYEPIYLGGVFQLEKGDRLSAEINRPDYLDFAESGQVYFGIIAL

In the case of `CN1CSC(=S)N(C)C1`, the outcome in [1], in [2], in [4], in experiment [5] and in experiment [8] was inactive. Also, the AC50 – broadly, the midpoint of the concentration-response curve, whichever way the signal moves – in experiment [3] was 14.4 µM (active); in experiment [6], 19 µM (active); in experiment [7], 13 µM (active); in [9], 12.8 µM (active); in [10], 11.9 µM (active); in experiment [11], 3.85 µM (active). Further, the concentration at half-maximal activity (AC50) in experiment [12] is 10.8 µM (active); in experiment [13], 13.7 µM (active); in experiment [14] it was 8.45 µM (active); in [15], 18.3 µM (active); in experiment [16], 23.3 µM (active); in [17] it was 20 µM (active). For the same molecule, the AC50 is 20 µM (active) in experiment [18] and 15 µM (active) in experiment [19].

For `CCC(C)(NC(=O)c1cc(Cl)c(C)c(Cl)c1)C(=O)CCl` (stereo not given), the AC50 in [1] was 20 µM (active); in [2], 15.9 µM (active); in [3], 7.45 µM (active); in experiment [4], 35.5 µM (active); in experiment [5] it was 3.52 µM (active); in experiment [6], 10.1 µM (active). Besides, the AC50 was 12.2 µM (active) in experiment [7]; 20 µM (active) in experiment [8]; 15.9 µM (active) in experiment [9]; 12.2 µM (active) in experiment [10]; 13 µM (active) in experiment [12]; 5.21 µM (active) in [13]. The AC50 is 12.3 µM (active) in experiment [14]; 8.9 µM (active) in experiment [15]; 6.39 µM (active) in experiment [16]; 7.22 µM (active) in experiment [17]; 14.3 µM (active) in [18]; 10.3 µM (active) in experiment [19]. Further, the result in experiment [11] was inactive.

With `Clc1ccccc1-c1nnc(-c2ccccc2Cl)nn1`, the result in experiment [1], in experiment [2], in [3], in [4], in [5] and in [6] was inactive. Also, the outcome in experiment [7], in [8], in experiment [9], in experiment [10], in experiment [11] and in [12] was inactive. Besides, the result in [13], in experiment [14], in experiment [15], in [16], in [17] and in [18] was inactive. The outcome in [19] was inactive.

On to `O=C(Nc1ccccc1)Nc1cnns1`, for which the outcome in experiment [1], in experiment [2], in experiment [3], in experiment [4], in experiment [5] and in [6] was inactive. The result in experiment [7], in experiment [8], in experiment [9], in experiment [10], in experiment [11] and in [12] was inactive. Moreover, the result in [13], in experiment [15], in experiment [16], in experiment [17], in experiment [18] and in experiment [19] was inactive. Besides, the half-maximal activity concentration (AC50) in [14] is 18.4 µM (active).

As for `CC1(c2ccc(Oc3ccccc3)cc2)OC(=O)N(Nc2ccccc2)C1=O` (stereo not given), the outcome in [1], in experiment [2], in experiment [3], in experiment [4], in [9] and in experiment [14] was inactive. For the same molecule, the AC50 was 24.1 µM (active) in experiment [5]; 20 µM (active) in experiment [6]; 20 µM (active) in [7]; 31 µM (active) in experiment [8]; 29.5 µM (active) in experiment [10]; 6.92 µM (active) in experiment [11]. Further, the AC50 in experiment [12] is 20 µM (active); in [13], 28.4 µM (active); in [15], 20 µM (active); in experiment [16] it was 19.9 µM (active); in experiment [17], 15.8 µM (active); in [18], 20 µM (active). Also, the AC50 in [19] was 19.8 µM (active).
